Results from PubChem BioAssay (NCI).
This is part of a sample that, as a whole, favours compounds with a hit. Of some 79,000 tested, about 15% had one in any assay. Values without a mark were called inactive. The source made the active and inactive calls. Rule as the data show it: active = growth inhibition above about 70%; inactive = the rest.

Tests used:
[1] = NCI Yeast Anticancer Drug Screen. Data for the rad50 strain (AID 155);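 also: 0% = growth of vehicle-only cultures of the same strain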; conditions: S. cerevisiae rad50 strain growth inhibition; at 50.0 µM; stronger effect = higher value
In short: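 Relative growth inhibition (compound vs vehicle) was measured in yeast with a defined repair-gene alteration.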

[2] = NCI Yeast Anticancer Drug Screen. Data for the mec2-1 strain (AID 157); conditions: S. cerevisiae mec2-1 strain, at 50.0 µM, stronger effect = higher value
In short: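 Vehicle-treated cultures served as reference for growth inhibition of compound-exposed mec2-1 yeast.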

[3] = NCI Yeast Anticancer Drug Screen. Data for the sgs1 mgt1 strain (AID 161);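 also: 0% = growth of cultures given vehicle only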; conditions: S. cerevisiae sgs1 mgt1 strain, at 50.0 µM, stronger effect = higher value
In short: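 Inhibition of yeast growth, normalised to vehicle-treated controls, is reported for a strain bearing genetic alterations in DNA damage repair.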

[4] = NCI Yeast Anticancer Drug Screen. Data for the cln2 rad14 strain (AID 165);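 also: 0% = growth equal to vehicle treated cultures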; conditions: S. cerevisiae cln2 rad14 strain, at 50.0 µM, stronger effect = higher value
In short: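 Each compound was tested on cln2 rad14 yeast. Inhibition of growth was calculated against vehicle-exposed controls.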

[5] = NCI Yeast Anticancer Drug Screen. Data for the bub3 strain (AID 167); conditions: S. cerevisiae bub3 mutant strain, at 50.0 µM, stronger effect = higher value
In short: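 Screening used yeast with an engineered genetic alteration affecting cell cycle control. Compound-exposed cultures were compared with vehicle cultures, and reduced growth was taken as inhibition.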

[6] = NCI Yeast Anticancer Drug Screen. Data for the mlh1 rad18 strain (AID 175); conditions: S. cerevisiae mlh1 rad18 strain growth inhibition; at 50.0 µM; stronger effect = higher value
In short: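 Vehicle-treated cultures served as the reference for growth inhibition in a yeast strain carrying DNA damage repair alterations exposed to each compound.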

COC1=CC(=O)C(=O)C=C1C(C)(C)C
growth inhibition [1]: 49.2%
growth inhibition [2]: 40.3%
growth inhibition [3]: 48.8%
growth inhibition [4]: 2.45%
growth inhibition [5]: 49.4%
growth inhibition [6]: 9.55%

Cc1ccc(NC(=O)C(=O)Cc2cc[n+]([O-])cc2)cc1
growth inhibition [1]: -1.9%
growth inhibition [2]: -1.5%
growth inhibition [3]: 11.9%
growth inhibition [4]: 7.6%
growth inhibition [5]: 3.55%
growth inhibition [6]: 4.05%

Cn1cnc2cc(NCCO)c([N+](=O)[O-])cc2c1=O
growth inhibition [1]: 11.1%
growth inhibition [2]: 18.9%
growth inhibition [3]: 4.5%
growth inhibition [4]: 11.4%
growth inhibition [5]: 24.4%
growth inhibition [6]: 24.3%

Nc1nc2c(-c3ccc([N+](=O)[O-])cc3)nnn2c2ccccc12
growth inhibition [1]: 12.7%
growth inhibition [2]: 5.5%
growth inhibition [3]: 37%
growth inhibition [4]: 9.7%
growth inhibition [5]: 22.2%
growth inhibition [6]: 25.3%

Cc1ccccc1-c1c2ccccc2cc2c1ccc1ccccc12
growth inhibition [1]: 12%
growth inhibition [2]: -21.7%
growth inhibition [3]: -5.05%
growth inhibition [4]: -20.9%
growth inhibition [5]: 9.35%
growth inhibition [6]: 0.35%

O=C1NC(=O)C(F)(F)C1(F)F
growth inhibition [1]: 4.9%
growth inhibition [2]: 7.3%
growth inhibition [3]: -6.45%
growth inhibition [4]: -1.1%
growth inhibition [5]: 0.25%
growth inhibition [6]: 4.35%

CCOC(=O)c1cc2ccccc2nc1N
growth inhibition [1]: 0%
growth inhibition [2]: 3.45%
growth inhibition [3]: -7.15%
growth inhibition [4]: -21.5%
growth inhibition [5]: -17.1%
growth inhibition [6]: 1.1%

O=C(O)c1cc2ccccc2c2cc3ccccc3cc12
growth inhibition [1]: 28.6%
growth inhibition [2]: 39%
growth inhibition [3]: 26.6%
growth inhibition [4]: 57.3%
growth inhibition [5]: 33.2%
growth inhibition [6]: 70.8% (active)

Cc1ccc(C(C)C)nc1
growth inhibition [1]: 17.1%
growth inhibition [2]: 18.5%
growth inhibition [3]: 19.1%
growth inhibition [4]: 25.2%
growth inhibition [5]: 22.5%
growth inhibition [6]: 26.7%

COc1ccc(CCCNC(=O)Cc2ccccc2CO)cc1OC
growth inhibition [1]: 21.6%
growth inhibition [2]: -46.6%
growth inhibition [3]: -3.4%
growth inhibition [4]: -0.8%
growth inhibition [5]: -10.2%
growth inhibition [6]: -48.2%

O=S(=O)(O)c1cc(I)c(O)c2ncccc12
growth inhibition [1]: 18.5%
growth inhibition [2]: 1%
growth inhibition [3]: -1.05%
growth inhibition [4]: -67.8%
growth inhibition [5]: 19.4%
growth inhibition [6]: 45.4%

CNc1ncnc2c1ncn2C
growth inhibition [1]: 20.8%
growth inhibition [2]: 24.5%
growth inhibition [3]: -7.1%
growth inhibition [4]: -17.1%
growth inhibition [5]: 1.6%
growth inhibition [6]: -2.1%

COC(=O)c1c(C)ccc(C)c1C(=O)c1c(C)cc(C)cc1C
growth inhibition [1]: -14.6%
growth inhibition [2]: 11.5%
growth inhibition [3]: 5%
growth inhibition [4]: -28.1%
growth inhibition [5]: 24.3%
growth inhibition [6]: 4.1%

O=c1cc(-c2ccccc2)[nH]c2nccn12
growth inhibition [1]: -55%
growth inhibition [2]: -27.1%
growth inhibition [3]: -53.1%
growth inhibition [4]: -57.5%
growth inhibition [5]: 5.85%
growth inhibition [6]: -58.7%

O=C1c2ccccc2C(O)(C#Cc2ccccc2)c2c1c(-c1ccccc1)c1ccccc1c2-c1ccccc1 (configuration not stated)
growth inhibition [1]: 14.7%
growth inhibition [2]: 6.15%
growth inhibition [3]: 15.7%
growth inhibition [4]: 9.75%
growth inhibition [5]: -8.3%
growth inhibition [6]: 10.4%

C=CCOC(=O)OCC=C
growth inhibition [1]: 4%
growth inhibition [2]: -8.55%
growth inhibition [3]: 2%
growth inhibition [4]: -3.7%
growth inhibition [5]: 23.2%
growth inhibition [6]: 3.1%

O=S(=O)(Nc1ccnn1-c1ccccc1)c1ccc(NC(=S)Nc2ccccc2)cc1
growth inhibition [1]: 34.1%
growth inhibition [2]: 38.5%
growth inhibition [3]: 46%
growth inhibition [4]: 27.7%
growth inhibition [5]: 56.4%
growth inhibition [6]: 65.5%

N#C/C(=C/n1c(=S)sc2ccccc21)c1nc2ccccc2s1
growth inhibition [1]: 11.8%
growth inhibition [2]: 14.7%
growth inhibition [3]: 49.6%
growth inhibition [4]: 24.9%
growth inhibition [5]: 23.4%
growth inhibition [6]: 30.8%

O=c1ccc2cc(Cl)ccc2o1
growth inhibition [1]: 12.6%
growth inhibition [2]: -12.9%
growth inhibition [3]: -7.8%
growth inhibition [4]: -16.4%
growth inhibition [5]: 18.1%
growth inhibition [6]: -20.1%

O=c1[nH]c(N2CCN(c3ccccc3)CC2)nc2cc3ccccc3cc12
growth inhibition [1]: 2.55%
growth inhibition [2]: -10.6%
growth inhibition [3]: -13.6%
growth inhibition [4]: -26.8%
growth inhibition [5]: -5.15%
growth inhibition [6]: -16.9%

COC(=O)C(=[N+]=[N-])C(=O)c1cccc([N+](=O)[O-])c1
growth inhibition [1]: 11.1%
growth inhibition [2]: 15.5%
growth inhibition [3]: 5.75%
growth inhibition [4]: 17.2%
growth inhibition [5]: 3.2%
growth inhibition [6]: 12.2%

CCOC(=O)CC(=O)Cc1oc2c(C(C)=O)c(O)c(C)c(O)c2c1C
growth inhibition [1]: -0.8%
growth inhibition [2]: 7%
growth inhibition [3]: -0.2%
growth inhibition [4]: 6.05%
growth inhibition [5]: 2.85%
growth inhibition [6]: 14.8%

CCCCCc1cc(O)cc2c1Oc1cc(O)cc(C(=O)CCCC)c1C(=O)O2
growth inhibition [1]: 4%
growth inhibition [2]: -17.2%
growth inhibition [3]: 8.6%
growth inhibition [4]: -9.9%
growth inhibition [5]: -9.4%
growth inhibition [6]: -14.2%

O=CN1CCN(c2ccc3ccc(=O)[nH]c3n2)CC1
growth inhibition [1]: -4.45%
growth inhibition [2]: -24.2%
growth inhibition [3]: 19.5%
growth inhibition [4]: 9%
growth inhibition [5]: -5.05%
growth inhibition [6]: -14.2%

O=C(S)c1ccccc1Br
growth inhibition [1]: 1.45%
growth inhibition [2]: 0%
growth inhibition [3]: 11.6%
growth inhibition [4]: -54.9%
growth inhibition [5]: -8%
growth inhibition [6]: 3.8%

Cc1cc(=O)[nH]c2cc(NN)ccc12
growth inhibition [1]: 10.2%
growth inhibition [2]: -3.85%
growth inhibition [3]: 4.85%
growth inhibition [4]: -4.35%
growth inhibition [5]: -0.45%
growth inhibition [6]: 8.55%

N=[N+]=CC(=O)OCC(N)C(=O)O (configuration not stated)
growth inhibition [1]: 78.7% (active)
growth inhibition [2]: 82.2% (active)
growth inhibition [3]: 80.2% (active)
growth inhibition [4]: 54.6%
growth inhibition [5]: 13.2%
growth inhibition [6]: 73.9% (active)

CN(C)CCCNC(=O)CCNC(=O)c1cc(NC(=O)c2cc(NC(=O)c3cc(NC(=O)c4nccn4C)cn3C)cn2C)cn1C
growth inhibition [1]: 24.4%
growth inhibition [2]: -23.4%
growth inhibition [3]: -17.2%
growth inhibition [4]: 12.4%
growth inhibition [5]: -5.15%
growth inhibition [6]: 7.15%

NNc1ccc(C(=O)O)cc1
growth inhibition [1]: -3.6%
growth inhibition [2]: 12.1%
growth inhibition [3]: -2.1%
growth inhibition [4]: 11%
growth inhibition [5]: -2.35%
growth inhibition [6]: -4.9%

Cc1c(-c2ccc(N)cc2)c(=O)oc2cc(O)ccc12
growth inhibition [1]: -8.65%
growth inhibition [2]: -11.1%
growth inhibition [3]: -2.2%
growth inhibition [4]: 33%
growth inhibition [5]: 8.1%
growth inhibition [6]: 8.55%

O=c1[nH][nH]c(=O)n2c1cc1oc(-c3ccccc3)cc12
growth inhibition [1]: 0.05%
growth inhibition [2]: 2.45%
growth inhibition [3]: 17.8%
growth inhibition [4]: -16.1%
growth inhibition [5]: 23%
growth inhibition [6]: 22.7%

Nc1cc(Cl)c2c(c1)C(=O)c1ccccc1-2
growth inhibition [1]: -2.45%
growth inhibition [2]: 0.7%
growth inhibition [3]: -3.95%
growth inhibition [4]: -5.3%
growth inhibition [5]: -5.3%
growth inhibition [6]: -5.4%

COc1cc(/C=C/c2ccnc3ccccc23)ccc1N(C)C
growth inhibition [1]: 4.7%
growth inhibition [2]: 24.8%
growth inhibition [3]: 15.6%
growth inhibition [4]: -32.3%
growth inhibition [5]: 29.8%
growth inhibition [6]: 24.7%

CCOC(=O)C1CC1Cc1ccccc1 (configuration not stated)
growth inhibition [1]: -18.1%
growth inhibition [2]: -9.95%
growth inhibition [3]: -2.2%
growth inhibition [4]: -7.2%
growth inhibition [5]: 6.05%
growth inhibition [6]: -2.95%

O=C(Cc1ccccc1CCO)NCCc1ccccc1
growth inhibition [1]: 5.35%
growth inhibition [2]: 1.55%
growth inhibition [3]: -32.9%
growth inhibition [4]: 24.8%
growth inhibition [5]: -21.8%
growth inhibition [6]: -14.9%

CC(C)(Oc1ccccc1)C(=O)Sc1c(-c2ccccc2)c(=O)n(-c2ccccc2)c(=S)n1-c1ccccc1
growth inhibition [1]: 13.2%
growth inhibition [2]: -14.8%
growth inhibition [3]: -15.3%
growth inhibition [4]: -5.4%
growth inhibition [5]: -13.2%
growth inhibition [6]: -6.95%

NNC(=S)NC1CCCCC1
growth inhibition [1]: 29.8%
growth inhibition [2]: -4.45%
growth inhibition [3]: 29.8%
growth inhibition [4]: 12.2%
growth inhibition [5]: 16.9%
growth inhibition [6]: 36%

CC1C(NNC(N)=O)Oc2cc3c(cc2C1c1ccccc1O)OCO3 (configuration not stated)
growth inhibition [1]: -5.7%
growth inhibition [2]: -25.4%
growth inhibition [3]: 11.8%
growth inhibition [4]: 10.2%
growth inhibition [5]: -11.1%
growth inhibition [6]: -4.75%

Cc1cc(Cl)ccc1Nc1nc2c(s1)C(=O)c1ccccc1C2=O
growth inhibition [1]: 90.8% (active)
growth inhibition [2]: 84.9% (active)
growth inhibition [3]: 85.6% (active)
growth inhibition [4]: 86.5% (active)
growth inhibition [5]: 87.6% (active)
growth inhibition [6]: 91.4% (active)

CCc1cc2c(c3c1CCCC3=O)CC1(C2)Cc2cc(CC)c3c(c2C1)C(=O)CCC3
growth inhibition [1]: 6.05%
growth inhibition [2]: -9.9%
growth inhibition [3]: -3.6%
growth inhibition [4]: 5.4%
growth inhibition [5]: 10.7%
growth inhibition [6]: 4.5%

CCC(CC)C(=O)OC1CCCCC1C(C)C (configuration not stated)
growth inhibition [1]: 6.8%
growth inhibition [2]: -3.5%
growth inhibition [3]: -0.2%
growth inhibition [4]: -13.6%
growth inhibition [5]: 3.05%
growth inhibition [6]: 0.35%

CC1=CCC(CC(=O)O)C1(C)C (configuration not stated)
growth inhibition [1]: 10.2%
growth inhibition [2]: 2.05%
growth inhibition [3]: -2.85%
growth inhibition [4]: 4.3%
growth inhibition [5]: 6.55%
growth inhibition [6]: -5%
